Compounds with a hit are over-represented: about 3.1% of the library has one in this group of screens.
MEKK3 PB1 HTS – modulators (inhibitors or enhancers) of MEK5 binding to human MEKK3 PB1 domain. Q99759. bead-based flow cytometry, Alexa488-MEK5 binding to MEKK3; actives lie on both sides; 0 = blocked by unlabeled MEK5, 100 = vehicle. 290,000 compounds, 1.4% hits. AID 1529. binding response (% of control), % at 10 µM;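 active means binding response more than 3 SD above or below the average of its plate-row segment, actives on both sides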;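 further: Alexa488 bead fluorescence after subtracting the streptavidin-only scavenger bead signal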
MEKK2mut PB1 HTS – signal of MEK5 binding to mutant human MEKK2 PB1 domain; 290,000 compounds, 0.35% hits; percent response, % at 10 µM; bead flow cytometry, Alexa488-MEK5 binding to MEKK2 mutant; in the data active means percent response above about 24%, passing the limit was not always enough
ATG4B inh – inhibitors of human ATG4B cysteine protease; inhibition, % at 8.33 µM; ATG4B cleavage of LC3-PLA2, NBD-HPC fluorescence, 1 h; Q9Y4P1; 340,000 compounds, 0.51% hits; in the data active means inhibition above about 40%
Target sequence (Q9Y4P1 whole entry, looked up): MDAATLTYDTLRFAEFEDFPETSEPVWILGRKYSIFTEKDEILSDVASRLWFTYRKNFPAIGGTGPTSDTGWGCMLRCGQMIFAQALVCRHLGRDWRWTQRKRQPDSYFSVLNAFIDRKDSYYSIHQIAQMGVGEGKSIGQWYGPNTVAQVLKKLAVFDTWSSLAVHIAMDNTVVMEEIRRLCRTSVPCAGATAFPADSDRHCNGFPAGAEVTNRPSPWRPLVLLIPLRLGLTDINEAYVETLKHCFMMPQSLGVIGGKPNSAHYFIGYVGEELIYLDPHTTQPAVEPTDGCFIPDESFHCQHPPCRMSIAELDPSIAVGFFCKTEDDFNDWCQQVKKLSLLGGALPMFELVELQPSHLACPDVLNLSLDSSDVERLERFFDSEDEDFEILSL
UBC13 inh – human UBC13 polyubiquitination inhibition | inhibition, % at 20 µM | P61088 | 330,000 compounds, 0.47% hits | UBC13 polyubiquitin chain formation, TR-FRET; in the data active means inhibition above about 45%, passing the limit was not always enough
Target sequence (P61088 whole entry, looked up): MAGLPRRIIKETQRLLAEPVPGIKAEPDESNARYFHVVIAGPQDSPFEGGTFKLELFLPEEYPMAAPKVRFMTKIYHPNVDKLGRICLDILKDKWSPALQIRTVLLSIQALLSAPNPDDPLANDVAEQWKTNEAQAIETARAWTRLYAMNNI
MEKK2wt PB1 HTS – raises or lowers MEK5 binding to wildtype human MEKK2 PB1 domain; Q9Y2U5; bead flow cytometry, Alexa488-MEK5 binding to MEKK2 WT; actives lie on both sides; binding response (% of control), % at 10 µM; 290,000 compounds, 1.1% hits; in the data active means binding response below about 67% or above about 130%
PREPL inh – human PREPL enzyme inhibition. Q4J6C6. recombinant PREPL, fluorescence polarization activity-based probe. inhibition, % at 5.96 µM. 320,000 compounds, 0.68% hits; in the data active means inhibition above about 43%
ATG4B conf – ATG4B (human) inhibition, single-dose confirmed. shares compounds with ATG4B inh. ATG4B protease fluorescent substrate cleavage assay. inhibition, % at 8.33 µM. 320 compounds, 92% hits; in the data active means inhibition above about 39%
PLA2 counter – inhibits human PLA2, flagging false ATG4B inhibitors. 1,600 compounds, 66% hits. inhibition, % at 8.33 µM. shares compounds with ATG4B inh. purified PLA2, NBD-C6-HPC fluorescence, 45 min; in the data active means inhibition above about 50%
Target sequence (P04054 whole entry, looked up): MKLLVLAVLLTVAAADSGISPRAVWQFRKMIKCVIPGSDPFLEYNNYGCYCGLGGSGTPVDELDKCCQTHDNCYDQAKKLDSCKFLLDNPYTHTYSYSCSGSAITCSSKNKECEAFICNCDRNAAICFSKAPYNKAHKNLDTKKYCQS
Each line names hits and unclear results; the compound was inactive in the other large screens (follow-up assays come after a bar, where shown).

C[C@H]1CN=C2N(CCNC(=O)CCC3CCCCC3)[C@H](Cc3ccc(O)cc3)CN21	none
Cc1ccc(OCc2nnc(SCC(=O)c3ccccc3)n2Cc2ccco2)cc1	ATG4B inh 60 | PLA2 counter 63
O=C(Nc1nc(-c2cccs2)c(-c2cccs2)s1)C1CCCC1	ATG4B inh 50 (no result: UBC13 inh, PREPL inh) | PLA2 counter 60
CN(C)CCN(C(=O)c1ccc(S(=O)(=O)N(C)c2ccccc2)cc1)c1nc2cc3c(cc2s1)OCCO3	none
CC(C)c1nc(N2CCN(C(=O)c3ccco3)CC2)c2c3c(sc2n1)CCCC3	ATG4B inh 92 | PLA2 counter 90
CCCC(=O)N(Cc1cc(=O)[nH]c2ccccc12)c1ccccc1C	none
COc1cc(NC(=O)Cc2ccccc2)cc(OC)c1	none
O=c1c2ccccc2c(-c2ccc(O)cc2)nn1-c1cccc(C(F)(F)F)c1	ATG4B inh 59.5 | PLA2 counter 72.3
OC(c1cc(-c2cccc(Cl)c2)nc2ccccc12)C1CCCCN1 (stereo not given)	ATG4B inh 42.5 (no result: MEKK3 PB1 HTS, MEKK2mut PB1 HTS, UBC13 inh, MEKK2wt PB1 HTS, PREPL inh) | PLA2 counter 65.8
O=C(O)COc1ccc(-c2nc(-c3ccccc3)c(-c3ccccc3)[nH]2)cc1	ATG4B inh 48 | PLA2 counter 59
CCc1ccc(C(=O)OCC(=O)c2c(N)n(CC(C)C)c(=O)n(C)c2=O)cc1	none
S=C(NCc1ccccc1)NC1CCSc2ccccc21 (stereo not given)	ATG4B inh 63.9 | PLA2 counter 69.2
COC(=O)Cn1c(=O)c2c(n(Cc3ccccc3)c1=O)N/C(=C/c1ccc(Br)cc1)C2=O	ATG4B inh 54 | PLA2 counter 61
CCOC(=O)[C@H]1[C@H]2COc3ccccc3[C@@H]2N2C(=O)c3c(C)cc(C)cc3NC(=O)[C@@]12C	none (no result: MEKK3 PB1 HTS, MEKK2mut PB1 HTS, MEKK2wt PB1 HTS)
COc1ccc(Nc2ccc(C(=O)O)cc2[N+](=O)[O-])cc1	none
COc1cc(CC(=O)OCC(=O)c2ccc(F)cc2)cc(OC)c1OC	none (no result: MEKK3 PB1 HTS, MEKK2mut PB1 HTS, MEKK2wt PB1 HTS)
C[C@@H]1CN([C@H](C)CO)C(=O)c2cc(NC(=O)Cc3ccccc3)ccc2O[C@H]1CN(C)Cc1ccc(Oc2ccccc2)cc1	ATG4B inh 55.6 (no result: MEKK3 PB1 HTS, MEKK2mut PB1 HTS, MEKK2wt PB1 HTS) | PLA2 counter 67.7
CCCCOc1ccc(-c2cc(C(=O)NNC(=S)NCC)c3ccccc3n2)cc1	ATG4B inh 47 | PLA2 counter 58
CS(=O)(=O)C1=NSC2=NC(=O)/C(=C\c3ccc(-c4ccccc4)o3)C(=N)N21	none (no result: ATG4B inh, UBC13 inh)
O=C(OCc1cc(Cl)ccc1OC(F)F)c1cncc(Br)c1	ATG4B inh 52.1 | PLA2 counter 54.2
COc1cc(CCc2ccccc2)c(C(=O)O)c(O)c1CC=C(C)C	ATG4B inh 75 (no result: MEKK3 PB1 HTS, MEKK2mut PB1 HTS, UBC13 inh, MEKK2wt PB1 HTS, PREPL inh) | PLA2 counter 86
CCN(C(=O)COC(=O)c1cccc(S(=O)(=O)N(C)C)c1)c1c(N)n(Cc2ccccc2)c(=O)[nH]c1=O	none (no result: MEKK3 PB1 HTS, MEKK2mut PB1 HTS, UBC13 inh, MEKK2wt PB1 HTS, PREPL inh)
COCOc1ccc(/C=C/C(=O)c2c(OCOC)cc(OCOC)c(CC=C(C)C)c2O)cc1OCOC	none
C=CCSC1=N/C(=C\c2cc(OCC)c(OC(C)=O)c([N+](=O)[O-])c2)C(=O)S1	ATG4B inh 89 | PLA2 counter 94
CCOC(=O)c1ccc2c(c1)N(CC#N)C(=O)C(C)(C)O2	none
O=C(Nc1ccccc1-c1ccccc1)c1ccccc1	none
CC(C)(C)c1ccc(OCCC(=O)NNC(=O)c2ccncc2)cc1	none (no result: MEKK3 PB1 HTS, MEKK2mut PB1 HTS, MEKK2wt PB1 HTS)
Cc1cccc(C)c1OCc1nc2ccccc2c(=O)n1/N=C/c1ccc(OCC(=O)O)cc1	ATG4B inh 52.8 | ATG4B conf 61.8 | PLA2 counter inactive
Cc1ccc(OCCNC(=O)CCNS(=O)(=O)c2ccc3ccccc3c2)cc1	none (no result: MEKK3 PB1 HTS, MEKK2mut PB1 HTS, MEKK2wt PB1 HTS)
COc1ccc(C2CC2/C(=N/O)c2ccccc2)cc1 (stereo not given)	none
CCOC(=O)Cn1c(COc2ccccc2OC)[n+](C)c2ccccc21	none (no result: MEKK3 PB1 HTS, MEKK2mut PB1 HTS, MEKK2wt PB1 HTS)
Cc1ccc(C(=O)c2c(NC(=O)c3ccccc3C)sc(C)c2C)cc1	ATG4B inh 63 | PLA2 counter inactive
Cc1ccc(N=Cc2cc(Cc3ccccc3Cl)cc([N+](=O)[O-])c2O)c(O)c1	ATG4B inh 92 | PLA2 counter 79
O=C(CCCn1c(=S)[nH]c2ccsc2c1=O)Nc1ccc2c(c1)OCCO2	UBC13 inh inconclusive
CCc1nc(NC(=O)Cc2csc(C)n2)sc1C(=O)OC	none
O=C(O)COc1ccccc1/C=C1\SC(=S)N(/N=C/c2ccccc2O)C1=O	ATG4B inh 48.1 | ATG4B conf 68.2 | PLA2 counter inactive
O=C1NC(=O)/C(=C/c2ccccc2OCc2ccccc2)S1	ATG4B inh 46.0 | PLA2 counter 53.2
CCc1c(C)sc2nc(C(C)C)nc(SCC(=O)N3CCc4ccccc4C3)c12	ATG4B inh 46 | PLA2 counter 50
c1ccc(-c2sc3ccccc3c2-c2ccc(OCCN3CCCCC3)cc2)cc1	none (no result: MEKK3 PB1 HTS, MEKK2mut PB1 HTS, MEKK2wt PB1 HTS)
COc1ccc(COc2cccc(C=O)c2)cc1	none (no result: MEKK3 PB1 HTS, MEKK2mut PB1 HTS, MEKK2wt PB1 HTS)
CCC(=O)NN1CCN(c2ccncc2S(=O)(=O)N2CCCCC2)CC1	none
CC(OC(=O)c1ccc(Cl)nc1)C(=O)Nc1ccc2c(c1)OCO2 (stereo not given)	none (no result: MEKK3 PB1 HTS, MEKK2mut PB1 HTS, MEKK2wt PB1 HTS)
Cc1sc2nc(C(C)C)nc(SCC(=O)N3CCN(C(=O)c4ccco4)CC3)c2c1C	ATG4B inh 47 | PLA2 counter 57
O=C(NC1CCN(S(=O)(=O)c2ccc(F)cc2)CC1)c1cccc(F)c1	none
Cc1c(Cl)c([N+](=O)[O-])nn1CCCC(=O)Nc1sc2c(c1C#N)CCC2	ATG4B inh 49 | PLA2 counter 65
COCCN(C(=O)COC(=O)CCCc1c[nH]c2ccccc12)c1c(N)n(Cc2ccccc2)c(=O)[nH]c1=O	none (no result: MEKK3 PB1 HTS, MEKK2mut PB1 HTS, UBC13 inh, MEKK2wt PB1 HTS, PREPL inh)
CCN(Cc1ccccc1)C(=O)C1CCN(c2ncnc3c2nc2n3CCCCC2)CC1	ATG4B inh 45 | PLA2 counter 53
CCc1ccccc1N(CC)C(=O)C1CCN(c2ncnc3c2nc2n3CCCCC2)CC1	ATG4B inh 53 | PLA2 counter 66
Cc1c(Cl)cccc1NS(=O)(=O)c1ccc2c(c1)C1C=CCC1C(c1ccc(C(=O)O)cc1)N2 (stereo not given)	ATG4B inh 101.0 | PLA2 counter 91.6
O=C(COc1ccccc1Cl)Nc1ccc2oc(=O)ccc2c1	none
Fc1ccccc1CN1CCCN(C(=S)Nc2cccc(Cl)c2)C1	none
O=C(c1cccnc1)n1nc(NCc2ccccc2)nc1NCc1ccccc1	ATG4B inh 42 | PLA2 counter inactive
Cc1ccccc1-c1nc(CS(=O)(=O)CC(=O)NCCN2CCCC2)c(C)o1	none
Cc1cccc(NC(=S)NNc2cccc(Cl)c2)c1	none

Compound activity as filed in PubChem BioAssay.
